Compound activity: PubChem BioAssay, Broad Institute
Many of the other results were omitted from the sample, so hits are more common in it than they were.
C_diff_HTS – inhibitors of Clostridium difficile growth; Clostridium difficile clinical isolate growth, OD600, 24 h; active compounds read low; growth activity, negative = inhibition, % at 16 µg/mL (by protocol); hit rate 0.25% among 86,000;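 active means mean growth activity at or below -80% and every replicate also at or below -80%; inconclusive means mean at or below -80% but some replicate above -80%; inactive means mean growth activity above -80%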;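 further: 0% = DMSO wells and -100% = levofloxacin 16 µg/mL wells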
T_cruzi_growth-1 – inhibitors of T. cruzi proliferation | T. cruzi beta-gal in NIH3T3, GalScreen luminescence, 90 h | inhibition, % at 8.34 µM | AID 624255 | hit rate 5.9% among 77,000;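 active means mean inhibition above about 93%, with at least 55% of replicates each passing it, limit read from the data, passing the limit was not always enough; inconclusive means only one of those two conditions holds; inactive means neither condition holds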
T_cruzi_growth-2 – inhibitors of T. cruzi proliferation | shares compounds with T_cruzi_growth-1 | hit rate 72% among 5,600 | T. cruzi beta-gal in NIH3T3, GalScreen luminescence, 90 h | inhibition, % at 8.35 µM;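 active means mean replicate inhibition above about 95% and at least 55% of replicates individually reaching it, limit read from the data; inconclusive means only one of the two criteria is met; inactive means neither criterion is met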
T_cruzi_growth-3 – inhibitors of T. cruzi proliferation | AID 651740 | hit rate 21% among 5,600 | shares compounds with T_cruzi_growth-1 | inhibition, % at 2.09 µM | T. cruzi beta-gal in NIH3T3, GalScreen luminescence, 90 h;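 active means mean inhibition above about 95%, with at least 55% of replicates also reaching it, limit read from the data; inconclusive means meets just one of the two conditions; inactive means meets neither condition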;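 further: plate controls were neutral control median for no effect and positive control median for full effect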
NIH3T3_tox – cytotoxicity in mouse NIH/3T3 fibroblasts. shares compounds with T_cruzi_growth-1. cytotoxicity (signal decrease), % at 8.35 µM. NIH/3T3 viability, CellTiter-Glo ATP luminescence, 90 h. hit rate 14% among 5,600;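 active means mean signal decrease across replicates above about 35% based on untreated-well scatter, with enough replicates individually passing, limit read from the data; inconclusive means no rule stated though some were filed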;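 further: 0% = median of neutral control wells and 100% = median of positive control wells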
3T3_cytotox_2 – NIH/3T3 (mouse) viability loss | shares compounds with T_cruzi_growth-1 | NIH/3T3 viability, CellTiter-Glo ATP luminescence, 90 h | inhibition, % at 24.9 µM | hit rate 56% among 5,600 | AID 651744;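 active means mean loss of cell viability signal at or above a set limit, and enough replicates individually reaching it; inconclusive means meets only the mean limit or only the replicate share; inactive means meets neither condition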;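 further: 0% = median of neutral control wells and 100% = median of positive control wells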
* marks the source's active call; other numbers are inactive results; ? = inconclusive; . = not tested or not shown.

SMILES C_diff_HTS T_cruzi_growth-1 T_cruzi_growth-2 T_cruzi_growth-3 NIH3T3_tox 3T3_cytotox_2
C[C@H](CO)N1C[C@H](C)[C@H](CN(C)Cc2ccc(-c3ccccc3)cc2)Oc2ccc(NC(=O)CCN3CCOCC3)cc2CC1=O 4.2 18.1 . . . .
CC(C)NC(=O)N(C)C[C@H]1Oc2cc(C#Cc3cccc(F)c3)ccc2S(=O)(=O)N([C@@H](C)CO)C[C@H]1C -5.8 100.0 . . . .
C[C@@H]1CN([C@@H](C)CO)C(=O)c2cc(NC(=O)Cc3ccccc3)ccc2O[C@@H](C)CCCCO[C@H]1CN(C)S(=O)(=O)c1ccc(Cl)cc1 -0.4 40.3 . . . .
CC(C)CC#Cc1ccc2c(c1)O[C@@H](CN(C)C(=O)C1CCC1)[C@@H](C)CN([C@@H](C)CO)S2(=O)=O 9.4 105.0* 103.8* 73.7 -19.3 96.1*
C[C@H](CO)N1C[C@H](C)[C@H](CN(C)C(=O)Nc2ccc3c(c2)OCO3)OCCCC[C@H](C)Oc2ccc(NC(=O)Nc3cccc4ccccc34)cc2C1=O -3.5 61.5 . . . .
CN(C)C(=O)c1cccc(-c2ccc([C@@H]3[C@@H](CO)N4CCCCN(S(C)(=O)=O)C[C@@H]34)cc2)c1 -7.8 99.3* ? -23.8 -6.7 13.6
CO[C@H](CN(C)Cc1ccc(-c2ccccn2)cc1)[C@@H](C)CN(C(=O)Nc1ccc(F)cc1)[C@H](C)CO . 89.7 . . . .
C[C@H]1CN([C@@H](C)CO)S(=O)(=O)c2ccc(C#CCN(C)C)cc2O[C@@H]1CN(C)C(=O)C1CCCCC1 -2.3 . . . . .
Cc1ccc(S(=O)(=O)Nc2ccc3c(c2)C(=O)N([C@@H](C)CO)C[C@H](C)[C@H](CN(C)S(=O)(=O)c2ccc(Cl)cc2)O3)cc1 43.4 . . . . .
CCC(=O)N1CC[C@@H]2[C@@H](CO)N(C)c3ccc(-c4ccccc4F)cc3[C@@H]21 8.7 89.2 . . . .
CO[C@@H]1CN(C)C(=O)c2cc(NC(=O)Nc3cc(F)ccc3F)ccc2OC[C@H](C)NC[C@@H]1C . 35.0 . . . .
O=C(C[C@H]1C[C@H]2c3cc(NS(=O)(=O)c4ccc(F)cc4)ccc3O[C@H]2[C@H](CO)O1)N1CCc2ccccc2C1 6.1 109.5* 84.7 26.1 -6.5 6.9
CN(C)C(=O)c1ccc(-c2ccc3c(c2)[C@H]2[C@H](CCN2C(=O)C2CC2)[C@@H](CO)N3C)cc1 5.7 101.7* 100.9* 99.1* 13.8 25.5
N#C[C@@H]1[C@@H](c2ccc(C#CC3CC3)cc2)[C@H](CO)N1S(=O)(=O)c1ccccc1 0.2 95.5* ? 102.3* 7.3 ?
CS(=O)(=O)N1[C@H](CO)[C@@H](c2ccc(C#CC3CCCCC3)cc2)[C@@H]1C#N -2.9 93.0 . . . .
O=C(C1CCC1)N1CCCCN2[C@H](CO)[C@H](c3ccc(C#CC4(O)CCCC4)cc3)[C@@H]2C1 -2.5 ? 98.8* 65.5 19.6 39.5*
C[C@H](CO)N1C[C@H](C)[C@H](CN(C)C(=O)CCC(F)(F)F)OCCCC[C@H](C)Oc2ccc(NS(=O)(=O)c3ccc(Cl)cc3)cc2C1=O 5.3 102.7* 109.1* 57.4 -4.6 7.2
C[C@H](CO)N1C[C@H](C)[C@H](CN(C)C)Oc2ncc(C#CC(C)(C)O)cc2C1=O 2.6 -3.1 . . . .
COCC(=O)N(C)C[C@@H]1Oc2ncc(C#C[C@H](C)O)cc2C(=O)N([C@H](C)CO)C[C@H]1C -2.1 0.5 . . . .
C[C@@H]1CN([C@H](C)CO)S(=O)(=O)c2ccc(Br)cc2O[C@@H]1CN(C)Cc1ccncc1 1.0 12.9 . . . .
CN(C)C(=O)c1ccc(-c2ccc3c(c2)[C@H]2[C@H](CCN2C(=O)C2CCOCC2)[C@@H](CO)N3C)cc1 0.5 101.0* 97.7* 69.9 -6.8 -2.8
COCC#Cc1ccc2c(c1)O[C@H](CN(C)Cc1ccc3c(c1)OCO3)[C@@H](C)CN([C@@H](C)CO)S2(=O)=O 2.6 . . . . .
CC(=O)N(C)C[C@@H]1Oc2cc(C#Cc3ccccc3)ccc2S(=O)(=O)N([C@@H](C)CO)C[C@H]1C -2.9 65.7 . . . .
Cc1ccc(S(=O)(=O)N(C)C[C@@H]2OCCCC[C@H](C)Oc3ccc(NC(=O)CCCN(C)C)cc3C(=O)N([C@H](C)CO)C[C@@H]2C)cc1 . 11.8 . . . .
CCC(=O)N1CC[C@@H]2[C@H]1c1cc(-c3ccccc3F)ccc1N(C)[C@H]2CO -2.6 91.5 . . . .
SMILES C_diff_HTS T_cruzi_growth-1 T_cruzi_growth-2 T_cruzi_growth-3 NIH3T3_tox 3T3_cytotox_2
COc1ccc(S(=O)(=O)Nc2ccc3c(c2)C(=O)N([C@H](C)CO)C[C@H](C)[C@H](CN(C)S(=O)(=O)c2ccc(F)cc2)OCCCC[C@@H](C)O3)cc1 10.5 -2.0 . . . .
OC[C@@H]1[C@H](c2ccc(C#CC3CC3)cc2)[C@H]2CN(CCC(F)(F)F)CCCCN12 2.9 104.9* 107.7* ? 28.6 104.4*
O=C(c1ccc(F)cc1)N1CCCCN2[C@H](CO)[C@H](c3ccc(-c4ccccc4)cc3)[C@@H]2C1 16.4 -20.1 . . . .
O=C(N[C@@H]1CC[C@@H](CCNS(=O)(=O)c2ccccc2)O[C@@H]1CO)c1cnccn1 -0.1 31.3 . . . .
C[C@H](CO)N1C[C@H](C)[C@@H](CN(C)S(=O)(=O)c2cn(C)cn2)OCCCC[C@H](C)Oc2ccc(NS(=O)(=O)c3cn(C)cn3)cc2C1=O 0.4 -30.9 . . . .
CO[C@@H]1CN(C)C(=O)c2cc(NS(=O)(=O)c3ccccc3)ccc2OC[C@H](C)N(Cc2cccnc2)C[C@@H]1C . 24.1 . . . .
COc1ccc(NC(=O)N(C)C[C@H]2OCCCC[C@@H](C)Oc3ccc(NS(=O)(=O)c4cn(C)cn4)cc3C(=O)N([C@@H](C)CO)C[C@@H]2C)cc1 1.5 -46.4 . . . .
COc1ccccc1S(=O)(=O)N(C)C[C@H]1Oc2ncc(-c3ccc(C)cc3)cc2C(=O)N([C@@H](C)CO)C[C@@H]1C 15.2 110.6* 102.6* 61.1 25.0 41.9*
COc1ccccc1NC(=O)N(C)C[C@@H]1Oc2ncc(C#CCC(C)C)cc2C(=O)N([C@@H](C)CO)C[C@H]1C -3.6 104.2* 105.8* 63.0 -4.6 2.8
O=C(C[C@@H]1C[C@@H]2c3cc(NC(=O)c4cccnc4)ccc3O[C@@H]2[C@H](CO)O1)NCc1ccc(Oc2ccccc2)cc1 3.5 . . . . .
CCC(=O)Nc1ccc2c(c1)C(=O)N(C)[C@@H]1CC[C@@H](CC(=O)NCCOC)O[C@@H]1CO2 -0.3 9.5 . . . .
O=C(C[C@H]1CC[C@@H](NS(=O)(=O)c2ccccc2)[C@@H](CO)O1)NCc1ccncn1 5.2 123.2* 101.4* 16.8 1.8 3.5
C[C@@H]1CN([C@H](C)CO)C(=O)c2cccc(NC(=O)Nc3ccc4c(c3)OCO4)c2O[C@H]1CN(C)Cc1ccc(Cl)c(Cl)c1 . ? 100.5* 79.7 20.8 24.7*
